# Screening results: PubChem, Broad Institute
# Sampled rows, rich in hits. Any-hit rate of the full collection: about 4%.
# Wnt act: Wnt/beta-catenin pathway activation | 300,000 tested, 1.2% active | activation, % at 9.35 µM | Wnt/beta-catenin reporter cell assay, activator, plate reader; in the data active means activation above about 30%, passing the limit was not always enough;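 further: 0% = neutral control wells and 100% = positive control wells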
# esBAF inh: inhibitors of esBAF chromatin remodeling in mouse ES cells | AID 602393 | reporter increase, % at 12.5 µM | Bmi1-luciferase knock-in reporter, 24 h; 100% = twice the neutral-well signal | 350,000 tested, 2% active; in the data active means activation above about 40%;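 further: 0% = median of the plate's neutral control wells and 100% = double that signal; a rise in the Bmi1 reporter signal indicates esBAF inhibition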
# PAX8 inh HTS: inhibitors of PAX8 transcriptional activity in RMG-I cells. RMG-I TPO-luciferase reporter, SteadyGlo, 24 h. inhibition, % at 12.6 µM. 360,000 tested, 1.2% active. AID 652154;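 active means mean replicate inhibition at least 60% with every replicate also reaching 60%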;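 further: luciferase light reporting Pax8 driven TPO promoter activity; plate controls were median of neutral control wells for no effect and mitoxantrone controls for full effect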
# TRPM1 prom inh: reduces MITF-dependent TRPM1 promoter luciferase signal; 330,000 tested, 0.83% active; SK-MEL-5 TRPM1 promoter luciferase, 24 h; inhibition, % at 12.5 µM; AID 488899;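 active means mean inhibition across replicates of 60% or more, whatever share of single replicates reaches that level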
# EWS-Fli inh: EWS/Fli transcriptional activity inhibition; A673 NR0B1-luciferase reporter, viability-normalised; inhibition, % at 12.6 µM; 350,000 tested, 0.67% active; AID 651661;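 active means mean inhibition of at least 50% after viability correction, with every replicate also passing that limit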;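 further: firefly luciferase signal divided by Alamar Blue viability fluorescence both relative to DMSO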
# MITF act: increases MITF-driven TRPM1 promoter luciferase signal; SK-MEL-5 TRPM1-promoter luciferase, 24 h; % of positive control, neutral wells = 0; activation, % at 12.5 µM; 300,000 tested, 0.75% active; AID 588334;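 active means mean activation of at least 80% with every replicate also reaching 80%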;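 further: 0% = neutral control wells and 100% = parthenolide positive control wells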
# Active calls of the source: *; u = inconclusive; x = no result shown.
SMILES,Wnt act,esBAF inh,PAX8 inh HTS,TRPM1 prom inh,EWS-Fli inh,MITF act
CO[C@@H]1CN(C)C(=O)c2ccc(NC(=O)Nc3ccc4c(c3)OCO4)cc2OC[C@H](C)NC[C@H]1C,x,92.8*,-165.9,x,-91.1,x
COc1cccc(-c2nnn(CC(C)=O)n2)c1,x,x,x,-78.3,x,81.9*
COc1cc(C(=O)Oc2c(CN3CCOCC3)cc(Cl)c3cccnc23)cc(OC)c1OC,x,-31.1,x,68.9*,x,-66.3
COCC1CCCN(C(=O)c2ccc3nc(Cc4cccc(Cl)c4)oc3c2)C1 (stereo unspecified),24.2,69.7*,x,-53.8,-62.9,56.7
C[C@H](CO)N1C[C@H](C)[C@H](CN(C)S(=O)(=O)c2cccs2)Oc2c(NC(=O)c3ccncc3)cccc2C1=O,x,-1.4,x,x,-0.4,x
O=C(CC1CC1)N1CC(=O)N2[C@H](C1)[C@@H](c1ccc(-c3ccccc3)cc1)[C@@H]2CO,x,x,-6.5,x,-9.9,x
CO[C@@H]1CN(C)C(=O)c2ccc(NC(=O)c3ccc(-c4ccccc4)cc3)cc2OC[C@H](C)NC[C@@H]1C,x,-4.6,64.6*,x,14.0,x
COc1cccc(N(C(=O)c2snc(C(N)=O)c2N)C(C(=O)NCC2CCCO2)c2cccs2)c1 (stereo unspecified),0.1,25.8,3.5,3.7,-3.4,-2.8
Cc1ccc2c(c1)CCCN2C(=O)CCc1nc2ccccc2c(=O)[nH]1,-11.9,-12.1,19.7,x,64.9*,x
C[C@H](CO)N1C[C@H](C)[C@H](CN(C)CC2CCCC2)Oc2ncc(C#Cc3ccccn3)cc2C1=O,x,-10.0,0.1,x,2.9,x
C[C@@H]1CN([C@@H](C)CO)C(=O)Cc2cc(NC(=O)Nc3ccccc3)ccc2O[C@H]1CN(C)Cc1ccc(Oc2ccccc2)cc1,x,2.1,82.4*,x,23.3,x
Cc1ccc(NC(=O)c2ccc(Br)o2)cc1S(=O)(=O)N(C)C,23.4,55.4*,-72.8,-27.8,-82.7,33.6
C[C@@H]1CN([C@@H](C)CO)C(=O)c2cc(NC(=O)CCC(F)(F)F)ccc2O[C@@H]1CN(C)S(=O)(=O)c1ccccc1,x,-1.2,5.5,x,-9.4,x
COC(=O)C1=C(C)N(Cc2ccc(C(F)(F)F)cc2)C(=NCc2ccccc2)NC1c1cccc(C(F)(F)F)c1 (stereo unspecified),-28.2,x,u,x,34.0,x
CC1=[N+](C)c2c(ccc3cccnc23)C1(C)C,-6.2,x,85.3*,-35.3,19.7,26.8
CCC(=O)N(C)C[C@@H]1Oc2cc(C#CC3CC3)ccc2S(=O)(=O)N([C@@H](C)CO)C[C@H]1C,x,-3.7,x,x,3.2,x
COCC(=O)N1CC2(C1)CN(Cc1ccccn1)[C@@H](CO)c1[nH]c3cc(OC)ccc3c12,x,x,6.4,x,-4.9,x
O=C(C[C@H]1C=C[C@H](NC(=O)c2ccc(F)cc2)[C@H](CO)O1)NCc1ccncn1,x,-8.0,-14.2,x,7.1,x
COc1ccc(NC(=O)N[C@@H]2CC[C@H](CCn3cc(-c4ccccn4)nn3)O[C@H]2CO)cc1,x,4.3,10.1,x,6.6,x
Clc1ccc2nc(CSCc3ccccc3)cn2c1,67.0*,x,-199.0,-55.4,-47.5,51.0
CCC(CO)Nc1ccn2nc(-c3cc(OC)c(OC)c(OC)c3)cc2n1 (stereo unspecified),-0.2,-5.8,-27.6,x,-2.7,x
O=C(CCCC(=O)N/N=C\c1ccccn1)N/N=C\c1ccccn1,x,x,-0.4,6.7,6.3,-3.4
O=[N+]([O-])c1ccc(O)c(-c2cc(C(F)(F)F)nc(-c3ccccc3)n2)c1,-11.9,-57.5,107.1*,89.5*,36.9,-88.7
C[C@@H]1CN([C@H](C)CO)C(=O)c2c(c3ccccc3n2C)-c2ccccc2CO[C@H]1CN(C)S(=O)(=O)c1cccc(F)c1,x,-2.7,92.7*,x,-2.2,x
Cc1cccc(C(C(C(=O)c2ccccc2)N2CCOCC2)N2CCOCC2)c1 (stereo unspecified),-5.3,3.9,-4.5,-19.9,-14.6,17.3
SMILES,Wnt act,esBAF inh,PAX8 inh HTS,TRPM1 prom inh,EWS-Fli inh,MITF act
COCc1cn([C@H]2C[C@@H]3O[C@@H](CO)CC[C@@H]3O[C@@H]2CCc2ccc(-c3ccc(OC)cc3)cc2)nn1,x,x,17.1,x,4.8,x
C[C@H](CO)N1C[C@H](C)[C@@H](CN(C)S(=O)(=O)c2ccc(Cl)cc2)Oc2ccc(NC(=O)C3CCCCC3)cc2C1=O,x,-1.0,7.9,x,0.2,x
COc1ccc(NC(=O)Nc2ccc3c(c2)C(=O)N([C@H](C)CO)C[C@H](C)[C@H](CN(C)S(=O)(=O)c2cccs2)OCCCC[C@H](C)O3)cc1,x,-1.9,x,x,4.3,x
O=C(Nc1ccc(Nc2ccccc2)cc1)c1ccco1,x,u,x,-70.0,x,58.9
Cc1ccc(-c2nc(NC(=O)c3nn(C)cc3[N+](=O)[O-])sc2C)cc1C,-13.8,-74.7,x,79.2*,35.6,-79.3
O=C(Nc1ccc2[nH]ccc2c1)c1cccs1,12.1,7.7,-179.8,-100.9,-72.5,106.0*
CCOc1ncccc1C(=O)Nc1ccc2c(C)cc(=O)oc2c1,1.7,4.0,x,-13.3,x,16.0
C=CCSc1cc(C)nc2c(-c3ccccc3)cnn12,32.5*,x,-217.8,-21.4,-74.1,11.9
C[C@@H]1CN([C@H](C)CO)C(=O)Cc2cc(NC(=O)Nc3cccc4ccccc34)ccc2O[C@H]1CN(C)Cc1ccncc1,x,2.8,6.1,x,x,x
O=C(Nc1ccc2nc3n(c(=O)c2c1)CCCC3)c1cccc(F)c1,9.1,44.9*,-32.3,-65.6,-49.5,72.3
CC(C)(C)n1ncc2c(=O)n(Cc3cccc(Cn4cnc5c(cnn5C(C)(C)C)c4=O)c3F)cnc21,-15.5,-13.7,79.5*,8.3,35.2,-3.1
Cc1cccc(C=CC(=O)c2ccccc2)c1,7.2,71.0*,-183.4,-45.4,-108.5,49.3
C=CCCC(=O)N1C[C@H]2CON(C)[C@H]2C[C@H]1c1ccccc1Br,-0.9,6.3,-11.3,-8.5,-7.1,5.4
O=C(Nc1ccc2c(c1)Cc1cc([N+](=O)[O-])ccc1-2)C(F)(F)F,11.2,41.5*,-59.5,x,-31.5,x
Cc1cc(C)c2c(CN3CCC(C)CC3)cc(=O)oc2c1,19.2,26.0,-23.7,-27.6,-44.2,36.9
Clc1ccc(/C=N/Nc2ccccn2)cc1,56.4*,43.5*,-125.3,-25.7,-67.3,31.3
O=C(C[C@@H]1CC[C@@H](NC(=O)c2ccc(F)cc2)[C@@H](CO)O1)NCc1ccncn1,x,-1.2,x,x,x,x
Cc1cc(C)nc(-n2nc(C)c(Sc3ccc(F)cc3)c2N)n1,20.8,137.4*,x,-59.4,-62.7,56.1
CC(=O)Nc1ccc2c(c1)C(=Nc1cccc(C)c1)c1ccccc1-2,34.3*,18.2,-11.7,-9.8,-23.4,8.0
C[C@@H]1CN([C@@H](C)CO)C(=O)c2cccc(NC(=O)Nc3ccc(F)cc3)c2O[C@H]1CN(C)Cc1ccc(Oc2ccccc2)cc1,x,3.0,x,x,-12.6,x
C[C@@H]1CCCCO[C@@H](CN(C)S(=O)(=O)c2ccc(Cl)cc2)[C@@H](C)CN([C@H](C)CO)C(=O)c2cc(NS(C)(=O)=O)ccc2O1,x,0.4,-23.2,x,-12.7,x
